# Experimental data: PubChem BioAssay (NCATS)
# Where “and” joins values, the source holds several entries; their conditions need not be identical. Equal entries are not always repeated. Results filed as inconclusive are left out. Unmarked numbers belong to inactive results. Calls of active or inactive are those of the source. Unless noted, calls follow the shape of the full dose curve.
# Tested on: not listed separately
# Assay: qHTS for Inhibitors of Plasmodium falciparum (7G8) proliferation (AID 504316; active = well fitted curve in the direction sought with a large enough effect; an effect the other way counts as inactive or inconclusive; also: nearly all actives have a fitted effect of over 65% in size; also: potency is read from the fitted curve at half-maximal effect;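 as to activity change, negative = inhibition: 0% = DMSO vehicle and -100% = 0.29 µM artemisinin full kill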)
# Settings: P. falciparum 7G8 in erythrocytes, SYBR Green DNA, 72 h; series mostly up to 6.7 µM; activity change, negative = inhibition: at the top concentration
# In short: (§1)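 Erythrocytes infected with P. falciparum line (0.3% parasitemia, 2.5% hematocrit final) incubated with compounds 72 h at 37 °C, 5% CO2; SYBR Green lysis buffer added, fluorescence read next day. Normalized to 0.29 uM artemisinin and DMSO.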
SMILES,Potency,"activity change, negative = inhibition [%]"
COc1ccc(-c2nc(-c3ccccc3)c(NC(C)C)o2)cc1,1.51 µM (active),–
C=CCOC(=O)C(C(C)=O)[C@@H](NC(=O)OC)c1ccc2ccccc2c1 (some centres undefined),–,2.54
CCCCc1cc2c(cn1)=C(OC(=O)c1cccs1)C(C)(OC(=O)CC)C(=O)C=2 (centres undefined),1.69 µM (active),–
CCCCc1cc2c(cn1)C(=O)C(C)(OC(C)=O)C(=O)C2 (centres undefined),2.13 µM (active) and 1.69 µM (active),–
COC(=O)C1=C(C)N(Cc2ccco2)C(=O)NC1c1ccc(Br)cc1 (centres undefined),–,-14.2
CCCCC1=CC2=CC(=O)C(C)(OC(=O)CCc3ccccc3)C(=O)C2=CO1 (centres undefined),–,10.9
CC1=CC[C@@H](COc2ccccc2)O[C@@]2(C1)C(=O)Nc1cccc(Br)c12,–,-12.7
COc1ccc(COC(=O)NN=C2C[C@@H](O)[C@@H](O)[C@@H]3[C@H]4C(=O)N(C5CCCCC5)C(=O)[C@@H]4CC[C@@H]23)cc1,–,-8.99
COC(=O)C1=C(C)N(Cc2ccccc2)C(=S)NC1CCc1ccccc1 (centres undefined),–,-5.14

# Tested on: not listed separately
# Assay: qHTS for Inhibitors of Plasmodium falciparum (HB3) proliferation (AID 504318; active = well fitted curve in the direction sought with a large enough effect; an effect the other way counts as inactive or inconclusive; also: nearly all actives have a fitted effect of over 60% in size; also: potency is read from the fitted curve at half-maximal effect;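 as to activity change, negative = inhibition: 0% = DMSO vehicle and -100% = artemisinin control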)
# Settings: P. falciparum HB3 in erythrocytes, SYBR Green DNA, 72 h; series mostly up to 7.21 µM; activity change, negative = inhibition: at the top concentration
# In short: as §1
SMILES,Potency,"activity change, negative = inhibition [%]"
CCCCc1cc2c(cn1)=C(OC(=O)c1cccs1)C(C)(OC(=O)CC)C(=O)C=2 (centres undefined),1900 nM (active),–
COC(=O)CCC(=O)OC1(C)C(=O)C=C2C=C(C3CC3)N(CCCOC(C)C)C=C2C1=O (centres undefined),inactive,–
CCCCc1cc2c(cn1)C(=O)C(C)(OC(C)=O)C(=O)C2 (centres undefined),–,-9.76
CCCCC1=CC2=CC(=O)C(C)(OC(=O)CCc3ccccc3)C(=O)C2=CO1 (centres undefined),–,-4.87

# Tested on: not listed separately
# Assay: qHTS for Inhibitors of Plasmodium falciparum (CP250) proliferation (AID 504320; active = well fitted curve in the direction sought with a large enough effect; an effect the other way counts as inactive or inconclusive;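 also: plate controls were DMSO vehicle for no effect and 0.29 µM artemisinin control for full effect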)
# Settings: P. falciparum CP250 in erythrocytes, SYBR Green DNA, 72 h; series mostly up to 6.7 µM; activity change, negative = inhibition: at the top concentration
# In short: as §1
SMILES,"activity change, negative = inhibition [%]",Potency
CCCCc1cc2c(cn1)=C(OC(=O)c1cccs1)C(C)(OC(=O)CC)C(=O)C=2 (centres undefined),-0.992,–
COC(=O)CCC(=O)OC1(C)C(=O)C=C2C=C(C3CC3)N(CCCOC(C)C)C=C2C1=O (centres undefined),-27.8,–
CCCCc1cc2c(cn1)C(=O)C(C)(OC(C)=O)C(=O)C2 (centres undefined),–,inactive
CCCCC1=CC2=CC(=O)C(C)(OC(=O)CCc3ccccc3)C(=O)C2=CO1 (centres undefined),-0.156,–

# Target: Atrial natriuretic peptide receptor 1 (Homo sapiens) (UniProt P16066)
# Sequence (P16066 whole entry, looked up): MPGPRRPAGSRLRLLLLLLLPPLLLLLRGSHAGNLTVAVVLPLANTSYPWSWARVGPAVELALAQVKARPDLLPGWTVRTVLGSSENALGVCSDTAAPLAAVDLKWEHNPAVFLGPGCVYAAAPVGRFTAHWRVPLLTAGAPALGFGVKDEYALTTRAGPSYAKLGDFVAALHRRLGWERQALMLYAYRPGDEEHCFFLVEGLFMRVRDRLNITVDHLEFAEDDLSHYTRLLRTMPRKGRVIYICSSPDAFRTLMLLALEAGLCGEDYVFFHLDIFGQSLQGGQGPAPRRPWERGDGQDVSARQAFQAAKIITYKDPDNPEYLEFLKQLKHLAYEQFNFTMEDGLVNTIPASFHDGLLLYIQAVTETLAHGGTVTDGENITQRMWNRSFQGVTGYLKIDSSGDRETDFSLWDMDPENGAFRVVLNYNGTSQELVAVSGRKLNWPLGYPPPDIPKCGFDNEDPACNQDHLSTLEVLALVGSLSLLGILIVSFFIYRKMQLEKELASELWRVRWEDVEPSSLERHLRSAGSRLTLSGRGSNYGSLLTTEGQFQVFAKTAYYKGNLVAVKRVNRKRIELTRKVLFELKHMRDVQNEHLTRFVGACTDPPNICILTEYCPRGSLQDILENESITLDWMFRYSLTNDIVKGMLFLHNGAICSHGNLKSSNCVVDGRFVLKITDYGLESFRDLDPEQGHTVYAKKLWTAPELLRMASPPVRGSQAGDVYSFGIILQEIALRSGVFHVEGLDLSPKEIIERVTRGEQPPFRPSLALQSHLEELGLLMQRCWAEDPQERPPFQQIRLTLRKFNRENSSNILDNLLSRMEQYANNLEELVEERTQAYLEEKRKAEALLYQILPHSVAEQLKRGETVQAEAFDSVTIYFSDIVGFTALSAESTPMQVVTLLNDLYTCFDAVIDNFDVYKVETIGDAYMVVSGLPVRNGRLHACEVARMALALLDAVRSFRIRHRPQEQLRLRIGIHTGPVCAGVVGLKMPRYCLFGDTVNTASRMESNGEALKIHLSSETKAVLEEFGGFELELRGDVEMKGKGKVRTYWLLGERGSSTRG
# Assay: Natriuretic polypeptide receptor (hNpr1) antagonism - Pilot CMLD screen (AID 1347052);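 also: HEK293 cells with hNpr1 stimulated by hNppA peptide at 0.1 nM; cGMP level read as GloSensor luciferase luminescence after agonist stimulation; % is scaled to controls: 0 for no effect and ±100 for the full control effect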
# Settings: HEK293 hNpr1 GloSensor cGMP luminescence, ANP-stimulated; series mostly up to 9.22 µM; activity change, negative = inhibition: at the top concentration
SMILES,Potency,"activity change, negative = inhibition [%]"
COC(=O)CC=C[C@@H](C)[C@H](O)c1ccccc1Br,inactive,–
COc1ccc(-c2nc(-c3ccccc3)c(NC(C)C)o2)cc1,–,-3.4
CCOC(=O)C1=NO[C@@]2(C=C(Br)C(=O)[C@H]3O[C@H]32)C1,–,-0.508
C=CCOC(=O)C(C(C)=O)[C@@H](NC(=O)OC)c1ccc2ccccc2c1 (some centres undefined),–,-1.27
COC(=O)C1=C(C)N(Cc2ccccc2)C(=NCC(C)C)NC1c1cccc(C(F)(F)F)c1 (centres undefined),–,-2.28
CCC=C1C(=O)[C@]2(C(=O)c3ccccc3)C[C@H]3CCC(CCC)(C2=O)[C@@]13OC,–,-8.75
COC(=O)C1=C(C(=O)OC)[C@@H]2N(C)c3ccccc3[C@@]23C[C@@H](CO)N(C(=O)Nc2ccc(C(F)(F)F)cc2)C3=N1,–,2.43
CCN1C(=NCCc2cccs2)N[C@@H](CCc2ccccc2)[C@H](C(=O)NCCc2cccs2)[C@H]1C,–,-2.41
C[C@@H]1CC2=CCCC2[C@]2(O1)C(=O)N(Cc1ccc(F)cc1)c1cccc(Br)c12 (some centres undefined),–,0.402
CC1=CC[C@@H](COc2ccccc2)O[C@@]2(C1)C(=O)N(Cc1ccccc1C(F)(F)F)c1ccccc12,–,6.47
CCN1C(=NCc2cccc(Cl)c2)NC(c2cccc(C(F)(F)F)c2)C(C(=O)OC)=C1C (centres undefined),–,0.512
CC1(OC(=O)CCc2ccccc2)C(=O)C=C2C=C(c3ccc(C#N)cc3)N(CC3CC3)C=C2C1=O (centres undefined),–,0.691
COC(=O)C1=C(C(=O)OC)[C@@H]2N(C)c3ccccc3[C@@]23C[C@@H](CO)N(C(=O)NC2CCCCC2)C3=N1,–,4.39
COCOc1cc(OC)ccc1C(=O)C=Cc1ccc2c(c1)OCO2,inactive,–
CCN1C(=S)NC(c2cccc(C(F)(F)F)c2)C(C(=O)OC)=C1C (centres undefined),–,-2.34
COC(=O)C1=C(C)N(Cc2ccccc2)C(=NCCc2cccs2)NC1c1cccc(C(F)(F)F)c1 (centres undefined),–,-9.07
C[C@@H]1CC[C@H]2C(=O)O[C@@H](COc3ccc(C(C)(C)C)cc3)CN2[C@H]1c1ccc(Br)cc1,–,1.1
CC(=O)OC[C@H]1O[C@H](CCON=C(C)CCN2CCCc3nc(C)c(C)cc32)C=C[C@H]1OC(C)=O,–,1.83
CCCCc1cc2c(cn1)=C(OC(=O)c1cccs1)C(C)(OC(=O)CC)C(=O)C=2 (centres undefined),–,0.667
COC(=O)CCC(=O)OC1(C)C(=O)C=C2C=C(C3CC3)N(CCCOC(C)C)C=C2C1=O (centres undefined),–,2.95
CCCCc1cc2c(cn1)C(=O)C(C)(OC(C)=O)C(=O)C2 (centres undefined),–,2.35
COc1ccc2c(c1)C(=O)[C@H](OC(=O)N[C@H]1CCCc3ccccc31)[C@@H](c1ccc(OC)c(Br)c1)O2,–,-2.46
